The values below come from PubChem BioAssay AID2546 (National Center for Advancing Translational Sciences (NCATS), 2010).

SMILES strings stand for the structures. Out of some 310,000 compounds screened, about 11,000 (3.5%) were called active. Where a call stands in place of a potency, no number is given. Inconclusive results (about 8%) are left out. The full list was thinned out, with actives kept by preference. Unmarked numbers belong to inactive results. Calls come from the whole dose curve; as a rule, active = well fitted inhibition curve with a large enough effect; inconclusive = small, poorly fitted or top-dose-only effect, or effect the other way; inactive = flat fitted curve, though single readings scatter.
Potency is the fitted concentration of half-maximal effect.

A short description of the experiment: VP16 counterscreen qHTS for inhibitors of ROR gamma transcriptional activity.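 Note: Gal4-VP16 expression switched on by copper sulfate through the metallothionein promoter; nearly all actives have a fitted effect of over 50% in size.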 The note with it: Drosophila S2 Gal4-VP16 UAS-luciferase, luminescence, 20 h; series mostly up to 53.6 µM. The source says:
NIH Molecular Libraries Probe Production Network [MLPCN]
NIH Chemical Genomics Center [NCGC]
Assay Provider: Dan Littman, New York University
The retinoic acid-related orphan receptor (ROR) gamma is a transcription factor that has a central role in the differentiation of Th17 cells, a subset of T helper cells that secrete the inflammatory cytokines IL-17, IL-17F, and IL-22. Th17 cells have been implicated in graft versus host disease, autoimmune disease and asthma. ROR gamma is induced in naive T helper cells in the presence of TGF-beta combined with IL-6, IL-21, or IL-23, and thereafter directs the expression of the Th17 lineage cytokines. To identify nonspecific inhibitors, a Drosophila Schneider cell line was stably transfected with two vectors: a gene expressing a fusion of the Gal4 DNA binding domain and VP16 transactivation domain under the control of the metallothionine promoter and a Photinus luciferase reporter regulated by the Gal4 binding site enhancer, UAS. […] Small molecule inhibitors that inhibit components common to the RORgt and VP16 assays, such as the Gal4 DNA binding domain or the UAS luciferase reporter, will be active in both assays and thus scored as nonspecific.
For screening, 600 cells in 4 uL/well were dispensed into white solid 1536-well plates (Grenier) using a solenoid-based dispenser. Following transfer of 23 nL compound or DMSO vehicle by a pin tool, the plates were incubated 1 hr at ambient temperature, and 1 uL/well copper sulfate (700 uM final concentration) was added. The plates were centrifuged 15 s at 1000 RPM and incubated 20 hr at ambient temperature. After addition of 1.5 uL Photinus luciferase detection reagent, the plates were incubated 10 min at ambient temperature and then read by a ViewLux (Perkin Elmer) to detect luminescence.
For the molecule `Cc1ccc(-n2[nH]c(C)c(/C=N/N3C(=O)c4cccc5cccc(c45)C3=O)c2=O)cc1`, the Potency was 12.6 µM (active).
Same read-out and setting: under `Cc1cccc(NC(=O)Nc2nnc(-c3ccccc3)o2)c1` stands “inactive”; under `COc1cccc(OC)c1C(=O)NC(=S)Nc1ccc(N2CCOCC2)c(Cl)c1`, “inactive”; under `Cc1c(Cl)c([N+](=O)[O-])nn1CCCC(=O)Nc1cc(Cl)ccc1Cl`, “inactive”.
On the same count and under the same terms, as for `O=c1[nH]c2cccnc2n1-c1ccc([N+](=O)[O-])cc1`, the entry is “inactive”.
Still for that read-out and setting: under `CCOC(=O)c1c(NC(=O)C2(C)Cc3ccccc3C(=O)O2)sc2c1CCCC2` (stereo not drawn) stands “inactive”; under `C=CCn1c(C)cc(C2=NNC(=NCC)SC2)c1C`, 1 µM (active).
Take `CCOC(=O)c1c(NC(=S)Nc2ccccc2)sc2c1CCN(C)C2`: the Potency result is “inactive”.
On the same count and under the same terms, under `CN(C)S(=O)(=O)c1cccc(NC(=O)Cc2ccsc2)c1` stands “inactive”; under `Cc1ccc2oc(C(=O)N3CCN(C)C[C@@H]3C(C)C)c(C)c2c1`, “inactive”; under `OCCNc1nc2ccccc2n1-c1ncnc2sc3c(c12)CCC3`, 10 µM (active).
On to `CCOc1c(Cl)cc(/C=N/O)cc1OC`, for which the Potency entry was “inactive”.
Still for that read-out and setting: as for `CCCCC[C@H]1CN(C2CCCCC2)C(=O)[C@@H]1CC(=O)NCc1ccc(OC)cc1`, the entry is “inactive”; as for `CCC(C)C(=O)Nc1ccccc1N1CCN(c2ccc(F)cc2)CC1` (stereo not drawn), “inactive”; as for `Cn1cncc1COC(=O)c1ccc(Cl)cc1`, “inactive”.
The same measure, in the same setting: under `Cn1cnc2c1c(=O)n(Cc1ccccc1C#N)c(=O)n2C` stands “inactive”; under `CN(C)c1ccc(/C=C/C(=O)c2ccc(O)cc2)cc1[N+](=O)[O-]`, 5.01 µM (active).
The same measure, in the same setting: as for `COc1ccc(C)cc1Nc1nc(-c2c(C)[nH]c3ccccc23)cs1`, the entry is “inactive”.
`CCC(NC(=O)c1cc(COc2ccc(F)c(F)c2)on1)c1ccncc1` (stereo not drawn): the Potency result was “inactive”.
For the molecule `COCCN(CC(=O)Nc1ccccc1C)S(=O)(=O)c1ccc(S(=O)(=O)N2CCCC2)cc1`, the activity, negative = inhibition is -1.46% [at 0.365 µM].
Take `Cc1ccc(/C=N/NC(=O)CSc2ccccn2)o1`: the Potency entry is “inactive”.
On the same count and under the same terms, as for `Cc1cccc(NC(=S)NCCc2ccc(F)cc2)c1C`, the figure is 6.31 µM (active); as for `COc1ccccc1CN(C)C(=O)c1cc2ccccc2o1`, “inactive”; as for `COc1ccc(NC(=O)NNC(=O)COc2cc(C)c(Cl)c(C)c2)c(OC)c1`, “inactive”.
Same read-out and setting: as for `O=C(N/N=C/c1ccccn1)c1cccc(NC(=O)c2ccc(Cl)cc2)c1`, the entry is “inactive”.
Still for that read-out and setting: under `CC(=O)N1c2ccc(S(=O)(=O)N3CCC(C(=O)NCc4ccc(F)cc4)CC3)cc2CC1C` (stereo not drawn) stands “inactive”; under `O=C1N=C(N2CCCC2)S/C1=C\c1cccc(Br)c1`, “inactive”; under `CCOc1ncccc1C(=O)NCCc1ccc(OC)cc1`, “inactive”.
On to `CCC(C)[C@H](NC(=O)N1CCn2c1nc1ccccc12)C(=O)NCc1ccc(OC)cc1` (stereo partly drawn), for which the Potency entry was “inactive”.
On the same count and under the same terms, as for `COc1ccc(C2c3[nH]c4ccccc4c3C[C@H]3C(=O)N(CC(C)C)CC(=O)N23)c(OC)c1` (stereo partly drawn), the entry is “inactive”.
`CCOC(=O)N1CCC(N2Cc3cccc(C(=O)Nc4ccc(S(=O)(=O)N(CC)CC)cc4)c3C2=O)CC1`: the Potency entry was “inactive”.
On the same count and under the same terms, under `CCOC(=O)c1ccc(NC(=O)c2nc[nH]c2C(=O)NCc2ccccc2)cc1` stands 5.62 µM (active); under `Cc1cccc(N2C(=O)N3[C@H](c4ccc(F)cc4)[C@@H]4C(=O)N(C5CCCCC5)C(=O)[C@@H]4[C@]3(Cc3ccccc3)C2=O)c1`, “inactive”; under `COc1ccc(C)cc1NC(=O)C(OC(=O)c1cccc(S(=O)(=O)N(C)c2ccccc2)c1)c1ccccc1` (stereo not drawn), “inactive”.
Same read-out and setting: under `Cn1c(=O)[nH]c(=O)c2c1nc(N1CCN(C(c3ccccc3)c3ccccc3)CC1)n2CCO` stands “inactive”.
On the same count and under the same terms, under `CC1=NN(C(=O)CCc2ccccc2O)C(O)(C(F)(F)F)C1` (stereo not drawn) stands 12.6 µM (active); under `COc1cc(CN2CCC(n3nccc3NC(=O)CCCc3ccccc3)CC2)ccc1O`, “inactive”; under `CC(C)c1nc2cc(C(=O)NC(C)c3cnn(C)c3)ccc2o1` (stereo not drawn), “inactive”.
For `Cc1ccccc1CN1CCNC(=O)C1CC(=O)NCCC1=CCCCC1` (stereo not drawn), the Potency entry was “inactive”.
For the molecule `CC(=O)c1ccc(N2Cc3ccccc3C2)cc1`, the Potency entry was “inactive”.
Same read-out and setting: under `CCCN(CC1COc2ccccc2O1)C(=S)Nc1ccc(C)cc1` (stereo not drawn) stands 12.6 µM (active); under `COc1ccc(C(=O)NC(C)c2nccs2)cc1OC1CCN(C(C)C)CC1` (stereo not drawn), “inactive”.
The same measure, in the same setting: under `COc1ccc(NC(=O)/C(Cl)=C(/Cl)S(=O)Cc2ccc(C)cc2)cn1` (stereo not drawn) stands “inactive”; under `N#C/C(C(=O)N1CCOCC1)=C1/SC(Cc2ccc(F)cc2)C(=O)N1c1ccccc1` (stereo not drawn), “inactive”; under `Cn1cccc1/C=N/NC(=O)c1ccc(OC(F)(F)C(F)F)cc1`, 5.62 µM (active).
Same read-out and setting: under `COc1ccc(S(=O)(=O)N2CCOCC2)cc1C(=O)Nc1nc2ccccc2s1` stands “inactive”.
In the case of `CC(C)Nc1ccc(-n2nc3ccccc3[n+]2[O-])cc1`, the Potency was 10 µM (active).
Turning to `C/C(=N\NC(=S)NC1CCCCC1)c1ccc(C)o1`, the Potency is 3.55 µM (active).
For the molecule `CC(=O)C1(C)N(O)C(C)(C)C(c2cccs2)=[N+]1[O-]` (stereo not drawn), the Potency is 10 µM (active).
On the same count and under the same terms, as for `Cc1nc2sccn2c(=O)c1S(=O)(=O)NCCc1ccccc1`, the entry is “inactive”; as for `Cc1ccc(C)c(OCc2cc(C(=O)N3CCN(c4cnccn4)CC3)no2)c1`, “inactive”; as for `CC(C)(C)OC(=O)NNc1c2ccccc2nc2ccccc12`, “inactive”.
For the molecule `CCOC(=O)c1cc(C(=O)Nc2ccc(S(=O)(=O)Nc3ccc(OC)cc3)cc2)nn1C`, the Potency result was “inactive”.
